Shown are actives, neighbours in structure and some others; about 11% of the full set was active somewhere.
FLuc inh = Photinus pyralis luciferase inhibition; Potency, µM (series often up to 115 µM), most hits filed as inhibitors; P08659; 76,000 tested, 2.5% active; purified P. pyralis luciferase, luminescence, biochemical; further: nearly all actives have a fitted effect of over 65% in size
Target sequence (P08659 whole entry, looked up): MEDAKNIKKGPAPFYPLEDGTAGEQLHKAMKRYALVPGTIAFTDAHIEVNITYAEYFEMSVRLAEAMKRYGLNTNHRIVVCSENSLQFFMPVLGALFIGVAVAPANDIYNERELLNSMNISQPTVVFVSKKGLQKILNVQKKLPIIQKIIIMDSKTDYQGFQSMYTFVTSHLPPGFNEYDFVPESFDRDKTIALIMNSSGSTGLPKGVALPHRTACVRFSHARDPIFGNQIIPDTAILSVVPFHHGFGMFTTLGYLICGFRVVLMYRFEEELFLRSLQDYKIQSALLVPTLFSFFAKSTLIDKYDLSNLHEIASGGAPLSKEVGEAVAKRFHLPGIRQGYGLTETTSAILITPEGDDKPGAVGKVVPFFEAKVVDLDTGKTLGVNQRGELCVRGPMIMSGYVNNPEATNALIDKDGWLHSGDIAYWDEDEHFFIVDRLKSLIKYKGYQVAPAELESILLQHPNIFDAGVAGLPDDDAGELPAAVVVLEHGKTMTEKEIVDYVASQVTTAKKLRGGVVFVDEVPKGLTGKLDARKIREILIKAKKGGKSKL
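Luminescence read by CCD imager after adding enzyme (10nM final) to wells holding compound, titrated in qHTS. Substrates 10uM each D-luciferin and ATP; buffer 50mM Tris acetate pH 7.5, 10mM Mg acetate, Tween-20, BSA.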
NIH3T3 tox = NIH 3T3 cell cytotoxicity; NIH 3T3 viability, CellTiter-Glo ATP luminescence, 48-72 h; Potency, µM (doses to about 96.7 µM), most hits filed as inhibitors; 94,000 tested, 4.3% active; AID 1345082; further: nearly all actives have a fitted effect of over 55% in size
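Cytotoxicity was measured by CellTiter-Glo ATP luminescence after 48 or 72 h compound exposure at 37 °C. Mouse NIH 3T3 fibroblasts were seeded at 400 cells/well and dosed by 23 nL pin transfer.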
HEK293 tox = kills HEK 293 cells; Potency, µM (highest dose often 115 µM), most hits filed as inhibitors; HEK 293 viability, ATP luminescence (CellTiter-Glo), 48-72 h; AID 1345083; 94,000 tested, 6.6% active; further: nearly all actives have a fitted effect of over 60% in size
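CellTiter-Glo luminescence (cellular ATP) was read after 48 or 72 hr of compound exposure at 37 degree Celsius. Cells were HEK 293 plated at 250 cells/well.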
hNpr1 antagonist = antagonists of human natriuretic peptide receptor Npr1; P16066; HEK293 hNpr1 GloSensor cGMP, ANP-stimulated luminescence; Potency, µM (top dose mostly 46.3 µM), hits mostly inhibitors; 76,000 tested, 1.6% active; AID 1347048; calls by dose curve; further: nearly all actives have a fitted effect of over 60% in size
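HEK293 cells stably expressing human Npr1 and cGMP GloSensor pGS-40F, loaded 2 h with 2% GloSensor reagent, given compound 30 min at room temperature. Luminescence read before and 20 min after 0.1 nM hNppA.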
Of the large screens only hits and unclear results are named; the others gave an inactive call. Unless noted, the call rests on the fitted dose curve; in most records, active means well fitted curve in the direction sought with a large enough effect; inconclusive means small, poorly fitted or top-dose-only effect, or another doubt; inactive means no such curve, though single readings can be large; an effect the other way counts as inactive or inconclusive.

O=C(Nc1ccccc1)c1ccc(Cn2ccn3nc4c(c3c2=O)CCCC4)cc1	NIH3T3 tox inconclusive, HEK293 tox 16µM
CCCN(C)c1nccnc1OC1CCN(C(=O)c2ccoc2)C1 (stereo not drawn)	FLuc inh 14.1µM, HEK293 tox inconclusive
COc1ccc(CNC(=O)C2CCCN(Cc3cccc(-c4cccc(C)c4)c3)C2)cc1 (stereo not drawn)	NIH3T3 tox 28µM, HEK293 tox inconclusive (no result: FLuc inh, hNpr1 antagonist)
Cc1cccc(-c2noc([C@@H]3C[C@@H](O)CN3Cc3ccc(Cl)cc3)n2)c1	FLuc inh 63µM, NIH3T3 tox inconclusive, HEK293 tox 100µM
Cc1ccccc1C(=O)N1CC2(Cc3ccccc3NC2=O)C1	none (no result: FLuc inh, hNpr1 antagonist)
COCC1CN(C2CCC2)CC12CCN(C(=O)Cc1cccc(F)c1)CC2 (stereo not drawn)	NIH3T3 tox inconclusive, HEK293 tox 50µM
O=C(c1ccc2[nH]ncc2c1)N1CCOCC12CCN(Cc1ccccc1Cl)CC2	HEK293 tox inconclusive
CC(=O)N1CC(CN2C(=O)c3c(c(C)nn3-c3ccccc3)C2C)C1 (stereo not drawn)	HEK293 tox inconclusive (no result: FLuc inh, hNpr1 antagonist)
COCCCNc1nc(-c2c(C)noc2C)cc2cc(CN(C)C)oc12	NIH3T3 tox inconclusive
CN1CCC(Oc2ccc(C(=O)NCCc3ccccn3)cn2)CC1	FLuc inh 40µM
CCN(CC)C(=O)CC[C@@H]1CNC(=O)[C@@H]2C[C@H](NC(=O)Nc3cccc(Cl)c3)CN12	none
COCCNC(=O)c1ccc(OC2CCN(CCc3ccccc3)CC2)c(Cl)c1	NIH3T3 tox inconclusive, HEK293 tox inconclusive
Cc1cc(C)c(CNC(=O)c2nc(-c3ccccc3C)cc3c2ccn3C(C)C)c(=O)[nH]1	NIH3T3 tox 28µM, HEK293 tox 22µM, hNpr1 antagonist inconclusive
COc1ccc(C(=O)NC2CCN(c3cc(-c4ccc(Cl)cc4)[nH]n3)C2)cc1F (stereo not drawn)	NIH3T3 tox inconclusive, HEK293 tox 39.8µM
O=C(c1cncc(Br)c1)N1CCC(CCOc2ccccc2F)C1 (stereo not drawn)	NIH3T3 tox inconclusive, HEK293 tox 40µM
COc1ccc(OC)c(CN2CCNc3cnc(Nc4cccnc4)cc3C2)c1	NIH3T3 tox inconclusive, HEK293 tox inconclusive
COc1ccccc1Cn1c(-c2cccc(Cl)c2)nc(C)c(CCO)c1=O	NIH3T3 tox inconclusive, HEK293 tox inconclusive
CCOCC(=O)N1Cc2ccccc2OC2(CCN(C(C)C)CC2)C1	none
O=C(NC1CCCCC1)N1Cc2[nH]cnc2C[C@H]1c1nc(-c2ccc(Cl)cc2)no1	FLuc inh inconclusive
COc1ccccc1CNC[C@H]1O[C@H](Cc2cc(-c3ccccc3)on2)CC[C@@H]1O	NIH3T3 tox 89µM, HEK293 tox inconclusive
CCn1ccc(C(=O)N[C@@H]2CN(Cc3ccccc3)C[C@H]2CN(C)C)n1	none
COc1ccc(OCC2(C)COc3ccc(C(=O)NCc4ccc(F)cc4)cc3N2)cc1 (stereo not drawn)	NIH3T3 tox 28µM, HEK293 tox 28µM
CCCn1cnc2c1CN(S(=O)(=O)c1ccccc1)[C@H](C(=O)OC)C2	none
O=C(NC1CCCCC1)N1Cc2[nH]cnc2C[C@H]1c1nc(-c2ccc3ccccc3c2)no1	FLuc inh 25.1µM
CCOC(=O)N1CC(CN2C(=O)c3c(c(C)nn3-c3ccccc3)C2C2CC2)C1 (stereo not drawn)	NIH3T3 tox 40µM, HEK293 tox 35µM (no result: FLuc inh, hNpr1 antagonist)
COc1ccc(-c2nc(-c3c(C)noc3C)cc3cc(C(C)C)oc23)cn1	NIH3T3 tox inconclusive, HEK293 tox inconclusive
CN(Cc1ccccc1)Cc1cn([C@H]2CO[C@H]3[C@@H]2OC[C@@H]3NS(=O)(=O)c2cccs2)nn1	NIH3T3 tox inconclusive, HEK293 tox inconclusive
O=C1NCc2ccccc2CC12CCCN2Cc1ccc(F)cc1F (stereo not drawn)	NIH3T3 tox inconclusive (no result: FLuc inh, hNpr1 antagonist)
CCCNC(=O)N1C[C@@H](Oc2ccccc2)C[C@H]1C(=O)N1CCOCC1	none
COc1ccc([C@H]2C[C@@H](O)[C@@H](O)[C@@H]2NC(=O)c2ccc3c(c2)OCCO3)cc1	FLuc inh inconclusive
O=C(NC1CC1)c1cc(C2CC2)nc2c1c(C1CCCN1)nn2-c1ccccc1 (stereo not drawn)	NIH3T3 tox 32µM, HEK293 tox 79µM (no result: FLuc inh, hNpr1 antagonist)
CN(CC1Cc2ccccc2O1)C(=O)c1coc(COc2ccc3c(c2)OCO3)n1 (stereo not drawn)	HEK293 tox inconclusive
Cc1ccc(-c2noc([C@@H]3C[C@@H](O)CN3Cc3cccc(OC(F)(F)F)c3)n2)cc1F	NIH3T3 tox inconclusive, HEK293 tox inconclusive
COCc1cn([C@H]2CO[C@H]3[C@@H]2OC[C@H]3OC(=O)Nc2cccc(C(F)(F)F)c2)nn1	NIH3T3 tox inconclusive, HEK293 tox 79.4µM
CCc1nc(C)sc1C(=O)N1CCN(C)C2(CCNC(=O)CC2)C1 (stereo not drawn)	none
CC1CCN(CC2CCCN(C(=O)COc3ccc(F)cc3)CC2)CC1 (stereo not drawn)	none
COc1ccc(C(=O)Nc2ccc(-c3noc([C@@H]4CCCN4Cc4cnc5ccccc5c4)n3)cn2)cc1	FLuc inh inconclusive, NIH3T3 tox 28µM, HEK293 tox 22µM, hNpr1 antagonist 13µM
CC1=C(C(=O)Nc2ccccc2)C(c2cc(C)ccc2C)N2C(CC(=O)N3CCCC3)=CSC2=N1 (stereo not drawn)	NIH3T3 tox inconclusive, HEK293 tox 32µM, hNpr1 antagonist inconclusive
COCc1ccc(CN2CCC(Oc3ccc(C(=O)NC4CCCC4)cc3Cl)CC2)o1	NIH3T3 tox inconclusive, HEK293 tox 35µM
COc1ccc(CC(=O)NC2CCN(C(=O)c3ccc(-c4ccccc4OC)cc3)CC2)cc1	NIH3T3 tox 40µM, HEK293 tox inconclusive (no result: FLuc inh, hNpr1 antagonist)
CC1CCC2(CC1)NC(=O)N(CC(=O)NCCc1cccs1)C2=O (stereo not drawn)	none
COc1ccc(C(=O)NC2CCCN(c3cc(-c4ccc(Cl)cc4)[nH]n3)C2)cc1 (stereo not drawn)	FLuc inh inconclusive, NIH3T3 tox 35.5µM, HEK293 tox inconclusive
O=C(Cc1ccccc1)Nc1ccc([C@@H](O)[C@H]2COCC(=O)N2Cc2ccccc2)cc1	none
O=C1NCCOCCCN(C(=O)Nc2ccccc2)[C@H]2CCC[C@@H]12	none
O=C(NC1CCCCC1)N1CCC(Cc2nc(-c3ccccc3)n[nH]2)C1 (stereo not drawn)	none
COc1ccc(-c2cc(C(=O)NCc3c(C)cc(C)[nH]c3=O)c3c(c2)N(C(C)C)CCO3)cc1OC	NIH3T3 tox 25µM, HEK293 tox inconclusive
COc1ccccc1-c1cccc(C(=O)N2CCC[C@H]2C(=O)NCc2cccc(F)c2)c1	HEK293 tox inconclusive (no result: FLuc inh, hNpr1 antagonist)
O=C(NC1CCCN(c2cc(-c3ccc(F)cc3)[nH]n2)C1)c1ccccn1 (stereo not drawn)	FLuc inh inconclusive, NIH3T3 tox inconclusive, HEK293 tox inconclusive
COc1ccc(N2C(=O)C3(CCCCC3)C2C(=O)N2CCN(C(C)=O)CC2)cc1 (stereo not drawn)	none
CS(=O)(=O)N1CCC2(CC1)CN(c1cccc(F)c1)C2c1ccccc1 (stereo not drawn)	NIH3T3 tox inconclusive, HEK293 tox 12.6µM (no result: FLuc inh, hNpr1 antagonist)
